Laboratory results published in the supplement of paper PMC10849652.
About 7,900 targets were measured; listed, in parts, are those with a hit and a random draw of the rest. About 0.6% of all pairs of compound and target were hits.

Key:
Assay in all cases: log2 fold change, soluble protein after heating vs DMSO (PISA); higher = thermal stabilisation; K562 cells, 10 uM, 30 min; active = over 0.2 and 3.5 SD of the protein, either way, in both replicates (recomputed)
[1] = compound: C1COCCN1CCN2C3=CC=CC=C3N=C2NC(=O)C4=CC(=CC=C4)[N+](=O)[O-] [IRAK-1-4 Inhibitor I]
Procedure, shortened: (§1)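 K562 cells at 2×10^6 cells/mL were given 10 μM compound for 30 min. Aliquots then went through 3 min of heating across 48°C-58°C, were pooled, and were extracted in PBS with 0.5% NP-40 at 4°C, and the supernatant after 21,000xg for 90 min was quantified by TMTpro 16plex LC-MS/MS with channel sums equalised. Thermal stability relative to control samples, from duplicates, is given as log2 fold change.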

[2] = compound: C=CC(=O)N1CCC[C@@H](n2nc(-c3ccc(Oc4ccccc4)cc3)c3c(N)ncnc32)C1 [ibrutinib]
Procedure, shortened: as §1

[3] = compound: CC(=O)c1cnc2ccc(-c3cc(Cl)c(O)c(Cl)c3)nc2c1N[C@H]1CC[C@H](CN(C)C)CC1
Procedure, shortened: as §1

[4] = compound: CC(C)(C)Cn1c(N)nc2ccc(-c3[nH]c(C(C)(C)C)nc3-c3ccc(F)cc3)nc21 [ralimetinib]
Procedure, shortened: as §1

[5] = compound: CC(C)(O)CC(=O)NCCn1ccc2ncnc(Nc3ccc(Oc4cccc(C(F)(F)F)c4)c(Cl)c3)c21
Procedure, shortened: as §1

[6] = compound: CC(C)C1=C2N=C(C=C(N2N=C1)NCC3=CC=CC=C3)NCCCCCCN
Procedure, shortened: as §1

[7] = compound: CC(C)C[C@@H](C=O)NC(=O)[C@H](CC(C)C)NC(=O)[C@H](CC(C)C)NC(=O)OCc1ccccc1
Procedure, shortened: as §1

[8] = compound: CC(C)N(C[C@H]1O[C@@H](n2cnc3c(N)ncnc32)[C@H](O)[C@@H]1O)[C@H]1C[C@@H](CCc2nc3cc(C(C)(C)C)ccc3[nH]2)C1 [pinometostat]
Procedure, shortened: as §1

[9] = compound: CC1=C(C(CC(=O)N1)C2=CC=C(C=C2)C(F)(F)F)C(=O)NC3=C(C=C4C(=C3)C=NN4)F
Procedure, shortened: as §1

[10] = compound: CC1=C(C2=C(C=C1)C(=O)C3=CC=CC=C3N2CCCN)C
Procedure, shortened: as §1

[11] = compound: CC1=C(C=C(C=C1)NC(=O)C2=CC(=CC=C2)C(C)(C)C#N)NC3=CC4=C(C=C3)N=CN(C4=O)C
Procedure, shortened: as §1

[12] = compound: CC1=C(C=C(C=C1)NC(=O)C2=CC(=CC=C2)N(C)C)NC(=O)C3=CC=C(C=C3)O
Procedure, shortened: as §1

[13] = compound: CC1=CC=C(C=C1)SC2=C3C=C(SC3=CN=C2)C(=O)N
Procedure, shortened: as §1

[14] = compound: CC1=NC(=CC=C1)C2=C(N=C(N2)C(C)(C)C)C3=CC4=NC=CN=C4C=C3
Procedure, shortened: as §1

[15] = compound: CCCCN(Cc1ccc(C(=O)NO)cc1)C(=O)Nc1ccccc1 [Nexturastat A]
Procedure, shortened: as §1

[16] = compound: CCCS(=O)(=O)Nc1ccc(F)c(C(=O)c2c[nH]c3ncc(-c4ccc(Cl)cc4)cc23)c1F [vemurafenib]
Procedure, shortened: as §1

[17] = compound: CCCS(=O)(=O)Nc1ccc(F)c(C(=O)c2c[nH]c3ncc(Cl)cc23)c1F
Procedure, shortened: as §1

[18] = compound: CCCc1cc(C)[nH]c(=O)c1CNC(=O)c1cc(-c2ccnc(N3CCN(C)CC3)c2)cc2c1cnn2C(C)C
Procedure, shortened: as §1

[19] = compound: CCN(CC)Cc1ccc2cc(COC(=O)Nc3ccc(C(=O)NO)cc3)ccc2c1 [givinostat]
Procedure, shortened: as §1

[20] = compound: CCN(CCCOc1ccc2c(Nc3cc(CC(=O)Nc4cccc(F)c4)[nH]n3)ncnc2c1)CCOP(=O)(O)O [barasertib]
Procedure, shortened: as §1

Measured: log2 fold change

WDR41 (UniProt Q9HAD4)
Sequence of UniProt Q9HAD4 (Q9HAD4 whole entry, looked up): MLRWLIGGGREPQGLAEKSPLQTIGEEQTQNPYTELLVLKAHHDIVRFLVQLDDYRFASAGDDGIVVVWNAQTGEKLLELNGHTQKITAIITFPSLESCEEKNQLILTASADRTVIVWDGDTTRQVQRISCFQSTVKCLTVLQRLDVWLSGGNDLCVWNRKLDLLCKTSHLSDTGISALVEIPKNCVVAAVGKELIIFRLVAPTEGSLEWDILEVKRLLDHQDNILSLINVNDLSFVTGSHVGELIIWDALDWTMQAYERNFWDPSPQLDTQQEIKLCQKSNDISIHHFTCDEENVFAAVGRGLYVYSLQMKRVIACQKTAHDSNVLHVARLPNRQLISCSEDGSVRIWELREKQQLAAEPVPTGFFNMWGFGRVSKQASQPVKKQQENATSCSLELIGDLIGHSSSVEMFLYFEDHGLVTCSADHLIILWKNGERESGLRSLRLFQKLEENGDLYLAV
inactive: [1] -0.024 | [2] -0.022 | [3] -0.023 | [4] -0.036 | [5] -0.077 | [7] -0.026 | [8] 0.012 | [9] 0.127 | [10] -0.001 | [11] 0.044 | [12] 0 | [13] -0.007 | [14] 0.001 | [15] 0.002 | [16] 0.008 | [17] 0.036 | [18] -0.011 | [19] -0.04 | [20] 0.033
active: [6] -0.271

TRMT10A (UniProt Q8TBZ6)
Sequence of UniProt Q8TBZ6 (Q8TBZ6 whole entry, looked up): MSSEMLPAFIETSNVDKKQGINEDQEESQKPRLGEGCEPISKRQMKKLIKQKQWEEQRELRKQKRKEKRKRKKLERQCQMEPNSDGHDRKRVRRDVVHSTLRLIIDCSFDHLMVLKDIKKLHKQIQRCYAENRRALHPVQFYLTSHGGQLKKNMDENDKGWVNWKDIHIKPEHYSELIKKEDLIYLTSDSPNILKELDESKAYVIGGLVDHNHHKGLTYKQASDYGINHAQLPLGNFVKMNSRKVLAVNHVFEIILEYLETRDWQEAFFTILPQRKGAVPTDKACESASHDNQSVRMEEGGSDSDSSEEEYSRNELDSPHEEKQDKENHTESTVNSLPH
inactive: [1] 0.056 | [2] -0.009 | [3] -0.065 | [4] -0.006 | [5] -0.107 | [6] -0.075 | [7] -0.01 | [8] 0.042 | [9] 0.02 | [10] 0.066 | [11] 0.006 | [12] -0.004 | [13] 0.063 | [14] 0.031 | [15] -0.079 | [16] 0.014 | [17] -0.017 | [18] -0.011 | [19] -0.004 | [20] -0.019

TRMT61A (UniProt Q96FX7)
Sequence of UniProt Q96FX7 (Q96FX7 whole entry, looked up): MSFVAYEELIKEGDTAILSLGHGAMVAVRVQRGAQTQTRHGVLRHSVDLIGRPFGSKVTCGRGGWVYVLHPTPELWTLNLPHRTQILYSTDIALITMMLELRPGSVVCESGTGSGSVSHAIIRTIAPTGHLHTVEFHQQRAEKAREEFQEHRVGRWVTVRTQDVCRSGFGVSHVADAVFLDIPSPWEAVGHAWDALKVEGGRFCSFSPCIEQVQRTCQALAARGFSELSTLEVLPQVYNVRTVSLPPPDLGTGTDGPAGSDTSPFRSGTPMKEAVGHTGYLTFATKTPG
inactive: [1] 0.07 | [2] 0.14 | [3] -0.002 | [4] 0.06 | [5] 0.109 | [6] -0.099 | [7] 0.086 | [8] 0.188 | [9] -0.034 | [10] -0.401 | [11] 0 | [12] 0.056 | [13] -0.013 | [14] -0.083 | [15] 0.204 | [16] -0.119 | [17] -0.009 | [18] 0.114 | [19] 0.038 | [20] -0.091

TMEM189-UBE2V1 (UniProt I3L0A0)
inactive: [1] 0.048 | [2] 0.022 | [3] -0.022 | [4] 0.006 | [5] -0.024 | [6] 0.031 | [7] -0.028 | [8] -0.046 | [9] 0.03 | [10] 0.037 | [11] -0.067 | [12] 0.017 | [13] 0.006 | [14] -0.003 | [15] -0.042 | [16] -0.005 | [17] -0.056 | [18] -0.182 | [19] 0.024 | [20] -0.054

VRK1 (UniProt Q99986)
Sequence of UniProt Q99986 (Q99986 whole entry, looked up): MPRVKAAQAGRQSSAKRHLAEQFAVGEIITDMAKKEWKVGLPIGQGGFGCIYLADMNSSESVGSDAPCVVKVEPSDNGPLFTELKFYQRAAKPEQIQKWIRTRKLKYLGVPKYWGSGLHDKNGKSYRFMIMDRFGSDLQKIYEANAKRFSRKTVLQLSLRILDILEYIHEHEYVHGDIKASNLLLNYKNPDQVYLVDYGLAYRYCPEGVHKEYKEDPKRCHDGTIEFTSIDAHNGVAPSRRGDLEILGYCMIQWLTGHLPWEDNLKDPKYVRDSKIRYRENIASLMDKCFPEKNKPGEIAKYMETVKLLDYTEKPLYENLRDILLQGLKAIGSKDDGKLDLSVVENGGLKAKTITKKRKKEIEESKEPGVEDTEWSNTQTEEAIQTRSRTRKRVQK
inactive: [1] -0.041 | [2] 0.032 | [3] 0.338 | [4] -0.033 | [5] -0.32 | [6] -0.013 | [7] 0.055 | [8] -0.008 | [9] -0.027 | [11] -0.089 | [12] -0.121 | [13] 0.096 | [14] 0.063 | [15] -0.085 | [16] 0.122 | [17] 0.072 | [18] 0.108 | [19] 0.046 | [20] 0.075
active: [10] 0.433

VPS16 (UniProt Q9H269)
Sequence of UniProt Q9H269 (Q9H269 whole entry, looked up): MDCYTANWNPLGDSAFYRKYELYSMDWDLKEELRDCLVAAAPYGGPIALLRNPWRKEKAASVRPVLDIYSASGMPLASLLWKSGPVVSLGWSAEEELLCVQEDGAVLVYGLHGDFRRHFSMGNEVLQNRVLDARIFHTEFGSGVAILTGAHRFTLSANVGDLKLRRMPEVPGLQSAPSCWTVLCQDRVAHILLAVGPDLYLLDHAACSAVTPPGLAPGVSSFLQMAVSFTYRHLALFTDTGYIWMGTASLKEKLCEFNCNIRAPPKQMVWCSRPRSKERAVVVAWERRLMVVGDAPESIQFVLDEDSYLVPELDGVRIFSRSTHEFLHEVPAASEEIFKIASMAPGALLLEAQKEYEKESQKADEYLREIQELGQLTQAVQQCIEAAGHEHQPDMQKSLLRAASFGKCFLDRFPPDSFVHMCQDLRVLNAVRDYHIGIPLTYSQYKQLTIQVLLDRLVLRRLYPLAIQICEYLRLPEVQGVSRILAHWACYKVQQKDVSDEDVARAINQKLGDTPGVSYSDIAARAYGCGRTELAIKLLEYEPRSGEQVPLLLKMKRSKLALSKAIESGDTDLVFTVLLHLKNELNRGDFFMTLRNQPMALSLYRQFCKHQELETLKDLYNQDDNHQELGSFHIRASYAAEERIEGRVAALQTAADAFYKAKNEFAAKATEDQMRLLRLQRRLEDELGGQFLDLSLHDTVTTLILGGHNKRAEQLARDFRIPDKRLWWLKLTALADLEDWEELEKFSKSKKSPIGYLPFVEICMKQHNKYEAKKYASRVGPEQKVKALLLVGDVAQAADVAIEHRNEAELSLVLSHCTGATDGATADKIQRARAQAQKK
inactive: [1] 0.028 | [2] -0.073 | [3] -0.02 | [4] 0.043 | [5] -0.154 | [6] -0.29 | [7] -0.035 | [8] 0.1 | [9] 0.006 | [10] 0.061 | [11] 0.023 | [12] 0.011 | [13] 0.032 | [14] -0.013 | [15] 0.038 | [16] 0.017 | [17] 0.109 | [18] 0 | [19] 0.075 | [20] -0.086

UBR2 (UniProt Q8IWV8)
Sequence of UniProt Q8IWV8 (Q8IWV8 whole entry, looked up): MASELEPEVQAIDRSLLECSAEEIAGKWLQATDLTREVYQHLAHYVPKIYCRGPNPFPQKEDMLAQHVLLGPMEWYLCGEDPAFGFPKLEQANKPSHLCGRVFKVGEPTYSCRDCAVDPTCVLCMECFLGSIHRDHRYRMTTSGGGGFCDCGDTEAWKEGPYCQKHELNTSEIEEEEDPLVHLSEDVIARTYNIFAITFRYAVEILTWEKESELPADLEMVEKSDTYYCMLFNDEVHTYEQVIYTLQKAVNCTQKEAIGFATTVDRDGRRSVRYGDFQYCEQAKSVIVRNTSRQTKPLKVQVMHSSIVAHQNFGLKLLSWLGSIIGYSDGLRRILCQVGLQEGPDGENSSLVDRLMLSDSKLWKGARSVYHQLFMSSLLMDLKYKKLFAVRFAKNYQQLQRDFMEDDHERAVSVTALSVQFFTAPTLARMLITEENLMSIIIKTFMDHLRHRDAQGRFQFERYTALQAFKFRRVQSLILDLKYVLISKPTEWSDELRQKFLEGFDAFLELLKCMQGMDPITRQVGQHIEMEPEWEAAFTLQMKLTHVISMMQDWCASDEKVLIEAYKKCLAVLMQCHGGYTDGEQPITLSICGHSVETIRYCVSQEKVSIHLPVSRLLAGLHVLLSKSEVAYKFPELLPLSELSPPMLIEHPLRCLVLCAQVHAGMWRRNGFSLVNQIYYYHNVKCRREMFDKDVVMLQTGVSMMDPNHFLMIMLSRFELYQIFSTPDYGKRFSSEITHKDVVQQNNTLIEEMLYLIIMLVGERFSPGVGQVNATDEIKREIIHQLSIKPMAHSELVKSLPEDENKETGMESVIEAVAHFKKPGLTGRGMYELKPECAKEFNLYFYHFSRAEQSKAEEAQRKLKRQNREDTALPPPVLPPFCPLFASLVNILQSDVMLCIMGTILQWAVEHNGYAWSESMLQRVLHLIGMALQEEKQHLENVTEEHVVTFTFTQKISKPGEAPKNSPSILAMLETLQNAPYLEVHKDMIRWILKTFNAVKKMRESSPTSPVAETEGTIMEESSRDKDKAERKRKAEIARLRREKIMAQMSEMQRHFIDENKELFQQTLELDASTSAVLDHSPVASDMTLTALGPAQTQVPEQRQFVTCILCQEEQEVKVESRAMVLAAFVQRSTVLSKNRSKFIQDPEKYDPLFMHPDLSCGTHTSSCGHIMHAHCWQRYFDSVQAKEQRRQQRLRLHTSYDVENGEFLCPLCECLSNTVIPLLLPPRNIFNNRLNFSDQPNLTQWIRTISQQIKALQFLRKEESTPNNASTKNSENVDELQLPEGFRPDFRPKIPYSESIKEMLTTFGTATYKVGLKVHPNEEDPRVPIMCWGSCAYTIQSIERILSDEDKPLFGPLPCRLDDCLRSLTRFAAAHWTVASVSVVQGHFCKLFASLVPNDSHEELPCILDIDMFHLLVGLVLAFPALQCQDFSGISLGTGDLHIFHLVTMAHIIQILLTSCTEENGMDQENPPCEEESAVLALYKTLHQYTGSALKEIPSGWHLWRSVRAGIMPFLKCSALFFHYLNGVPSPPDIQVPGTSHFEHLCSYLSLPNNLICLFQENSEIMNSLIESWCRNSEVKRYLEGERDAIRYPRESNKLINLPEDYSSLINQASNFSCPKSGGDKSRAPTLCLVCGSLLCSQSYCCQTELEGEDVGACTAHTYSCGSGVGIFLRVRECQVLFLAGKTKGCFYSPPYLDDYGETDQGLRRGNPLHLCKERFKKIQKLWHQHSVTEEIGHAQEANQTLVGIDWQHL
active: [7] 0.351
inactive: [1] 0.002 | [2] -0.102 | [3] -0.11 | [4] 0.029 | [5] -0.086 | [6] -0.058 | [8] 0.137 | [9] -0.01 | [10] 0.076 | [11] 0.079 | [12] -0.08 | [13] 0.048 | [14] -0.03 | [15] 0.078 | [16] 0.029 | [17] 0.037 | [18] -0.038 | [19] 0.192 | [20] 0.046
